Experimental data as given in PubChem BioAssay (NCATS).
Inconclusive results are not listed. For part of these data: Measured potencies and affinities stand elsewhere. Calls of active or inactive are those of the source. Unless noted, no rule for the calls is given here.

Key:
[1] = Ebola virus entry assay, green fluorescence channel
[2] = Ebola virus entry assay, blue channel fluorescence
[3] = Ebola virus entry assay, ratio channel
[4] = Ebola virus entry assay, green channel fluorescence
[5] = Ebola virus entry assay, reporter ratio channel; AC50: Channel type: primary unless noted; outcome: Channel type: primary unless noted
[6] = Ebola virus entry assay, blue channel (ratio component)
[7] = qHTS assay for measurement of the activity of small molecule inhibitors on Zika virus induced Caspase-3 activity in human astrocytoma cells (AID 1224859; active = well fitted inhibition curve with a large enough effect;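 also: plate controls were ZIKV-infected untreated cells for no effect and uninfected cells for full effect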); settings: SNB-19 ZIKV-induced caspase-3/7, luminescence, 6 h; series mostly up to 45.7 µM
Method in brief: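 Readout is luminescence from Caspase-Glo 3/7 added after a 6 h ZIKV infection (2 FFU/cell) of compound-pretreated (1 h) SNB-19 cells; data expressed as % inhibition versus uninfected and infected wells.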

[8] = High-throughput drug toxicity screening in the BPDCN cell line Gen2.2 (AID 1224824); settings: Gen2.2 BPDCN cells; at 45.8 µM (top of the series);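 also: cells exposed to compounds for 48 h before reading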
Method in brief: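 Gen2.2, 500 cells/well, phenol red-free RPMI/10% FBS/Pen-Strep; 48 h cpd, 37 °C/5% CO2; CTG lum, 15 min RT. Norm: DMSO = 100%, bortezomib 9.2 uM final = 0%.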

[9] = High-throughput drug toxicity screening in the BPDCN cell line Cal-1 (AID 1224825); settings: Cal-1 BPDCN cell viability, qHTS; at 45.8 µM (top of the series)
Method in brief: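 500 Cal-1 cells/well, RPMI + glutamine + 10% FBS (phenol red-free); cpd added by pin tool; 48 h, 37C, 5% CO2; CTG 15 min RT, lumi read. Normalised: DMSO 100%, bortezomib 9.2 uM 0%.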

[10] = qHTS assay for measurement of the activity of small molecule inhibitors on Zika virus induced Caspase-3 activity in human iPSC derived neural progenitor cells (hNPCs) (AID 1224857; active = well fitted inhibition curve with a large enough effect; also: % of control where 0% means no effect; nearly all actives have a fitted effect of over 65% in size); settings: hNPCs ZIKV-induced caspase-3/7, Caspase-Glo luminescence, 6 h; series mostly up to 45.7 µM
Method in brief: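 Quantitative HTS format: human iPSC neural progenitors, 1 h compound pretreatment, ZIKV 2 FFU/cell for 6 h at 37 C. Percent inhibition derived from luminescent caspase-3/7 signal between uninfected and infected controls.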

[11] = qHTS Screen of the MIPE 4.0 Collection Against Ewings Sarcoma (RDES) (AID 1259252; active = well fitted inhibition curve with a large enough effect; also: nearly all actives have a fitted effect of over 35% in size; also: potency is read from the fitted curve at half-maximal effect); settings: RD-ES Ewing sarcoma viability, CellTiter-Glo, 48 h; series mostly up to 45.8 µM
Method in brief: (§1)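 After a 4 h attachment period in RPMI/5% FBS, cells were pin-dosed with test compounds; DMSO served as negative and 9.2 uM bortezomib (final) as positive control. Luminescent CellTiter-Glo signal at 48 h defined viability.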

[12] = qHTS Screen of the MIPE 4.0 Collection Against Ewings Sarcoma (TC32) (AID 1259256; active = well fitted inhibition curve with a large enough effect;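 also: 100% = DMSO-treated cells and 0% = medium-only wells without cells; nearly all actives have a fitted effect of over 45% in size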); settings: TC32 Ewing sarcoma viability, CellTiter-Glo, 48 h; series mostly up to 45.8 µM
Method in brief: as §1

[13] = Immunotoxin (HA22) sensitization/mitigation study. Vehicle arm (PBS) (AID 1159510); settings: cancer cells viability with PBS vehicle (HA22 study); series mostly up to 46.1 µM; also: potency is read from the fitted curve at half-maximal effect
[14] = Immunotoxin (SS1P) sensitization/mitigation study. Vehicle arm (DMEM) (AID 1159513); settings: cell viability with vehicle (DMEM); series mostly up to 46.1 µM
For efficacy in this document: 0% is about no effect.

CC1NCCOC1c1ccccc1 (stereo unspecified)
inactive: efficacy [1] -41.7% | outcome [2] | outcome [3] | outcome [4] | outcome [5] | outcome [6] | outcome [7]

COc1ccc2c(c1OC)CN1CCc3cc4c(cc3C1C2)OCO4 (stereo unspecified)
active: Potency [11] 14.8 µM
62.2%: viability (% of control) [9]
173%: cell viability, % of control (lower = more cytotoxic) [8]
inactive: efficacy [1] -21% | outcome [2] | outcome [3] | outcome [4] | outcome [5] | outcome [6] | Potency [10] | outcome [7] | Potency [12]

Cn1cnc2c(F)c(Nc3ccc(Br)cc3Cl)c(C(=O)NOCCO)cc21
inactive: efficacy [1] 24.6% | outcome [2] | outcome [3] | outcome [4] | outcome [5] | outcome [6] | Potency [13] | Potency [14]

CCCN1CCC[C@@H]2Cc3[nH]ncc3C[C@H]21
inactive: efficacy [1] -15.1% | outcome [2] | outcome [3] | outcome [4] | outcome [5] | outcome [6] | Potency [10] | outcome [7]

CCCc1nc2c(C)cc(-c3nc4ccccc4n3C)cc2n1Cc1ccc(-c2ccccc2C(=O)O)cc1
active: Potency [13] 26.4 µM
inactive: efficacy [1] 21.4% | outcome [2] | outcome [3] | outcome [4] | outcome [5] | outcome [6] | Potency [14]

O=C(NC(O)C(Cl)(Cl)Cl)NC(O)C(Cl)(Cl)Cl (stereo unspecified)
inactive: efficacy [1] 18% | outcome [2] | outcome [3] | outcome [4] | outcome [5] | outcome [6] | outcome [7]

CC[N+]1(C)CCCC(OC(=O)C(O)(c2ccccc2)c2ccccc2)C1 (stereo unspecified)
inactive: efficacy [1] 26% | outcome [2] | outcome [3] | outcome [4] | outcome [5] | outcome [6] | outcome [7]

N#CC(C#N)=Cc1ccc(O)c(O)c1
inactive: efficacy [1] -17.1% | outcome [2] | outcome [3] | outcome [4] | outcome [5] | outcome [6] | Potency [10] | outcome [7]

CC(C)(N)Cc1ccc(Cl)cc1
inactive: efficacy [1] 29.5% | outcome [2] | outcome [3] | outcome [4] | outcome [5] | outcome [6] | Potency [10] | outcome [7]

CN1CC(=O)N/C1=N/C(=O)Nc1cccc(Cl)c1
inactive: efficacy [1] -15.3% | outcome [2] | outcome [3] | outcome [4] | outcome [5] | outcome [6] | Potency [13] | Potency [14]

CC(=O)[C@H]1CC[C@H]2[C@@H]3CC[C@H]4C[C@](C)(O)CC[C@]4(C)[C@H]3CC[C@]12C
inactive: efficacy [1] 28.4% | outcome [2] | outcome [3] | outcome [4] | outcome [5] | outcome [6] | Potency [10] | outcome [7]

C[C@]12CCC(=O)C(O)=C1CC[C@@H]1[C@@H]2CC[C@]2(C)C(=O)CC[C@@H]12
inactive: efficacy [1] -14% | outcome [2] | outcome [3] | outcome [4] | outcome [5] | outcome [6] | Potency [13] | Potency [14] | Potency [10] | outcome [7]

COC[C@@H](NC(C)=O)C(=O)NCc1ccccc1
inactive: efficacy [1] -31.5% | outcome [2] | outcome [3] | outcome [4] | outcome [5] | outcome [6] | Potency [10] | outcome [7] | Potency [11] | Potency [12]
142%: cell viability, % of control (lower = more cytotoxic) [8]
115%: viability (% of control) [9]

Cc1cccc(C)c1NC1=NCCCS1
inactive: efficacy [1] -17.5% | outcome [2] | outcome [3] | outcome [4] | outcome [5] | outcome [6] | outcome [7]

CC(=O)SC[C@@H](C)C(=O)N1CCC[C@H]1C(=O)N[C@@H](Cc1ccccc1)C(=O)O
inactive: efficacy [1] 13.4% | outcome [2] | outcome [3] | outcome [4] | outcome [5] | outcome [6] | Potency [13] | Potency [14]

Cn1ccc2cc3c(cc21)CCN3C(=O)Nc1cccnc1
inactive: efficacy [1] -35.6% | outcome [2] | outcome [3] | outcome [4] | outcome [5] | outcome [6] | Potency [13] | Potency [14]

CC(C)(C)NCC(O)c1cc(Cl)c(N)c(Cl)c1 (stereo unspecified)
inactive: efficacy [1] -12% | outcome [2] | outcome [3] | outcome [4] | outcome [5] | outcome [6] | Potency [10] | outcome [7]

FC(F)(F)c1cccc(C2=CCN(CCc3ccc4ccccc4c3)CC2)c1
inactive: efficacy [1] -24.5% | outcome [2] | outcome [3] | outcome [4] | outcome [5] | outcome [6] | Potency [10] | outcome [7]

CC(C)NCC(O)c1ccccc1Cl (stereo unspecified)
inactive: efficacy [1] 16.7% | outcome [2] | outcome [3] | outcome [4] | outcome [5] | outcome [6] | outcome [7]

CC(=O)Nc1cc([As](=O)(O)O)ccc1O
inactive: efficacy [1] 15.5% | outcome [2] | outcome [3] | outcome [4] | outcome [5] | outcome [6] | outcome [7]

Clc1cccc(N2CCNCC2)c1
inactive: efficacy [1] 26.6% | outcome [2] | outcome [3] | outcome [4] | outcome [5] | outcome [6] | outcome [7]
